Data from PubChem BioAssay AID2551 (National Center for Advancing Translational Sciences (NCATS), 2010).
The whole screen tested about 310,000 compounds, of which about 17,000 (5.5%) were called active. Another 11% or so got no clear call; they are omitted. The call rests on the fitted dose curve; in most records, active means well fitted inhibition curve with a large enough effect; inconclusive means small, poorly fitted or top-dose-only effect, or effect the other way; inactive means no such curve, though single readings can be large or run the other way. Shown is part of a subset that was picked to be rich in actives. A call without a number means that no potency is given here.

Each compound was assayed against Nuclear receptor ROR-gamma (Mus musculus) (UniProt P51450) (assay: qHTS for inhibitors of ROR gamma transcriptional activity). Conditions: Drosophila S2 Gal4-RORgamma UAS-luciferase reporter, 20 h; series mostly up to 53.6 µM.
Chain of Nuclear receptor ROR-gamma (Mus musculus) (P51450 whole entry, looked up, the tested form may be a part): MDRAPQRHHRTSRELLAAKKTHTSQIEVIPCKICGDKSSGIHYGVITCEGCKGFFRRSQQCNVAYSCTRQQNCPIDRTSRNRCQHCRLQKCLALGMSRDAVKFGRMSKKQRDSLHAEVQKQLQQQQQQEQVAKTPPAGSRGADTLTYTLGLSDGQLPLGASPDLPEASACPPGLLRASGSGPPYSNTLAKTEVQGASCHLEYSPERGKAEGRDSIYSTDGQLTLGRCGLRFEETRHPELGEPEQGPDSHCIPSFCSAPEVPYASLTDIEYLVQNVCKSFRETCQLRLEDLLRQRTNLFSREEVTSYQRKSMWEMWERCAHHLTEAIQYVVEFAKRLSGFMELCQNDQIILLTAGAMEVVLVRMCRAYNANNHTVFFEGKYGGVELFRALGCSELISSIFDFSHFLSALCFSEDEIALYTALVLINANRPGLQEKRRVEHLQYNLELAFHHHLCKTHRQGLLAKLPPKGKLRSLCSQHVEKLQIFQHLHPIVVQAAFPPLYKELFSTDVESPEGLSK
In short: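 Drosophila S2 cells stably expressing Gal4-DBD/mouse RORγ fusion under metallothionein promoter plus UAS-luciferase; compound 1 h, then 700 uM CuSO4 induction for 20 h at ambient temperature; inhibition read as reduced luminescence.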
Further: nearly all actives have a fitted effect of over 60% in size.
Potency means the concentration at half of the fitted maximal effect.

Row | SMILES | Potency
1 | COc1cc(/C=N/NC(=O)c2ccc(N3CCCC3=O)cc2)ccc1O | inactive
2 | Cc1cc2ccccc2n1CCC(=O)O | inactive
3 | CC(C)c1ccc(NC2CCCN(C(=O)c3ccncc3)C2)cc1 (stereo not given) | 2.51 µM (active)
4 | COc1cccc2c(N/N=C/c3ccco3)cc(C)nc12 | inactive
5 | COC(=O)Cn1c(O)c(N=NC(=O)OC)c2ccccc21 | inactive
6 | Cc1ccc(NC(=O)Nc2ccccc2)c(Br)c1 | inactive
7 | CCn1c(=O)cc(OCC(=O)NCCCN2CCN(c3cccc(Cl)c3)CC2)c2ccccc21 | inactive
8 | Cc1ccc(-c2ccnc3[nH]n(-c4ccccc4)c(=O)c23)cc1 | inactive
9 | COc1ccccc1CN(C)C(=O)c1cc2ccccc2o1 | inactive
10 | COc1ccc(Nc2ncnc3sc(C)cc23)cc1 | inactive
11 | O=C(NCCc1c[nH]c2ccccc12)c1cccc(Br)c1 | inactive
12 | COc1ccc(Cc2nc3ccc(C(=O)NCC4CCOCC4)cc3o2)cc1OC | inactive
13 | Fc1cc(F)c2nc(Nc3nc4c(F)cccc4s3)sc2c1 | 3.98 µM (active)
14 | CC1CCN(CC(O)COc2ccc(C(=O)c3ccccc3)cc2)CC1 (stereo not given) | inactive
15 | CCOc1ccccc1/C=N/NC(=O)CNC(=O)COc1ccccc1 | inactive
16 | COc1ccc(NC(=O)CSc2nncc(=O)n2N)cc1OC | inactive
17 | Cc1ccccc1-n1c(C)cc(/C=N/NC(=O)c2ccc(CN3CCOCC3)cc2)c1C | 10 µM (active)
18 | O=C(O)COc1ccc(/C=N/O)cc1Br | inactive
19 | COc1ccc(C(=O)NC2CC2)cc1OC1CCN(Cc2cnn(C)c2)CC1 | inactive
20 | COC(=O)c1c(NC(=O)c2ccc(S(=O)(=O)N3CCOCC3)cc2)sc2c1CCN(C(C)C)C2 | inactive
21 | CC1(C)Cc2nc3sc4c(SCC(=O)NC(c5ccccc5)c5ccccc5)ncnc4c3cc2CO1 | inactive
22 | Cc1cc(Br)ccc1NC(=S)NC1CCCC1 | 3.16 µM (active)
23 | O=c1[nH]c(-c2cccs2)nc2ccccc12 | inactive
24 | CNC(=S)N1N=C(c2ccccc2)CC1c1ccc(Br)cc1 (stereo not given) | 11.2 µM (active)

Row | SMILES | Potency
25 | CCOc1ccc(OCc2ccc(C(=O)N(C)c3ccccc3)o2)cc1 | inactive
26 | Cc1ccc(OCc2n[nH]c(=S)n2-c2ccccc2)cc1 | 0.708 µM (active)
27 | CCOC(=O)c1cccc(NS(=O)(=O)c2c(C(=O)N3CCCCCC3)c(C)n(C)c2C)c1 | inactive
28 | COc1ccc(CNC(=O)/C(C#N)=C/c2cccc(OC)c2OC)cc1 | inactive
29 | COc1ccc(NC(=O)CCCN2C(=O)C(c3ccccc3)Oc3cccnc32)cc1 (stereo not given) | inactive
30 | CN(C)/N=C/c1cc(Cl)cc([N+](=O)[O-])c1O | 11.2 µM (active)
31 | CCCCC(=O)Nc1cc(C)c2c(=O)oc3ccccc3c2n1 | inactive
32 | CC(=O)c1ccc(NC(=S)NC(=O)CC(C)C)cc1 | 12.6 µM (active)
33 | COc1ccc(-c2cc(=O)oc3cc(OC(C)C(=O)NCC4CCC(C(=O)O)CC4)ccc23)cc1 (stereo not given) | inactive
34 | Cc1cc(Cl)ccc1OCCCC(=O)NCc1ccccn1 | inactive
35 | Cc1cc(F)ccc1N1CCC(N2CCN(C)C(CCO)C2)CC1 (stereo not given) | inactive
36 | O=S(=O)(c1ccccc1)N(Cc1cccc(F)c1)c1ccccc1 | inactive
37 | CC(C)c1nnc(NC(=O)CCC(=O)N2CCN(c3cccc(Cl)c3)CC2)s1 | inactive
38 | Cc1nc2ccccc2cc1OCc1ccc(F)cc1 | inactive
39 | Nc1ncc(CN2CCCC(C(=O)Nc3ccc(-c4ccco4)cc3)C2)cn1 (stereo not given) | inactive
40 | COc1ccc(S(=O)(=O)N(CC(=O)N/N=C/c2ccccc2C(=O)O)c2ccccc2OC)cc1 | inactive
41 | O=S(=O)(NCc1cccnc1)c1ccc(Br)s1 | inactive
42 | O=C(c1ccc(CS(=O)(=O)c2ccccc2)o1)N1CCN(c2ccccc2)CC1 | inactive
43 | CC(=O)N1CC(=O)N(CC(=O)Nc2ccc(Br)cc2)C1=S | inactive
44 | CCOC(=O)c1cccc(NC(=O)CN2C(=O)C3CC=CCC3C2=O)c1 (stereo not given) | inactive
45 | CCCCOc1ccc(C(=O)NCc2ccncc2)cc1 | inactive
46 | COc1cc2c(C(=O)O)c(C)n(C)c2c2ccccc12 | inactive
47 | Cc1ccc2nc(-c3ccncc3)cc(C(=O)Nc3ccncc3)c2c1 | inactive
48 | Cc1cc(C)cc(NC(=O)NC2CCCCCCC2)c1 | inactive

Row | SMILES | Potency
49 | CSc1cccc(NC(=O)CN2C(=O)COc3ccc(S(=O)(=O)N4CCOCC4)cc32)c1 | inactive
50 | COc1ccc(CCN2C(=O)c3[nH]nc(-c4ccccc4O)c3C2c2ccc(C)cc2)cc1OC (stereo not given) | inactive
51 | CCOc1ccc(-c2n[nH]c(C)c2-c2ccccn2)c(O)c1 | 17.8 µM (active)
52 | Cc1cc(C)c([N+](=O)[O-])cc1-c1ccc(/C=N/NC(=O)c2nonc2N)o1 | 11.2 µM (active)
53 | Nc1ccc(C(=O)Nc2ccccc2N)cc1 | inactive
54 | CC(CC(=O)Nc1ccc(F)cc1F)S(=O)(=O)c1ccc2c(c1)NC(=O)CO2 (stereo not given) | inactive
55 | CC12CN(Cc3ccccc3)CC(C)(CN(Cc3ccccc3)C1)C2=NO | inactive
56 | CCCCOc1ccc(-c2nnc(-c3ccco3)o2)cc1 | inactive
57 | O=C1C2CCCN2C(=O)N1CCCCN1CCN(c2cccc(C(F)(F)F)c2)CC1 (stereo not given) | inactive
58 | CN(C)CCCNC(=S)NCc1ccc(Cl)cc1 | inactive
59 | O=C(NCc1cccc(C(F)(F)F)c1)c1cccc(S(=O)(=O)N2CCN(Cc3ccccc3)CC2)c1 | inactive
60 | CCc1cccc(CC)c1NC(=S)NCc1ccc2[nH]c(C)cc2c1 | 2.51 µM (active)
61 | COc1cc(OC)c(OC)cc1CN1CCN(C(=O)c2cccc3ccccc23)CC1 | inactive
62 | CCNC(=S)N1CCN(C(=O)c2ccco2)CC1 | inactive
63 | Cc1cccc(N2CCN(c3ccc(NC(=O)/C=C\C(=O)O)cc3)CC2)c1 | inactive
64 | Cc1ccc(/C=N/NC(=S)NC2CCCCC2)o1 | 0.251 µM (active)
65 | O=C(c1ccc(Br)o1)N1CCN(CCOc2ccccc2)CC1 | inactive
66 | CCOC(=O)c1c(-c2ccccc2)oc2cc(Br)c(O)c(C=O)c12 | inactive
67 | COC(=O)c1ccccc1NC(=S)NC(=O)c1ccccc1F | 12.6 µM (active)
68 | Cc1cc(C)n(-c2nc(SCC(=O)N3CCCC3)c3c4c(sc3n2)CCCC4)n1 | 6.31 µM (active)
69 | CC(C)n1c(=S)[nH]c2cc(C(F)(F)F)ccc21 | 0.891 µM (active)
70 | COc1ccc(N2C(=O)C(Cc3ccccc3)NC2=S)cc1 (stereo not given) | inactive
